Source: PubChem BioAssay (The Scripps Research Institute Molecular Screening Center)
TEAD-YAP inh: TEAD-YAP interaction inhibition; HEK-TIYL cells, TEAD-Gal4/YAP UAS-luciferase luminescence; inhibition, % at 9.12 µM; actives 1.4% (n = 640,000); in the data active = inhibition above about 32%
GPR151 activ: activates the human receptor GPR151; PathHunter beta-arrestin GPR151 cells, luminescence; activation, % at 11.2 µM; actives 1% (n = 650,000); in the data active = activation above about 4.9%
Target sequence (Q8TDV0 whole entry, looked up): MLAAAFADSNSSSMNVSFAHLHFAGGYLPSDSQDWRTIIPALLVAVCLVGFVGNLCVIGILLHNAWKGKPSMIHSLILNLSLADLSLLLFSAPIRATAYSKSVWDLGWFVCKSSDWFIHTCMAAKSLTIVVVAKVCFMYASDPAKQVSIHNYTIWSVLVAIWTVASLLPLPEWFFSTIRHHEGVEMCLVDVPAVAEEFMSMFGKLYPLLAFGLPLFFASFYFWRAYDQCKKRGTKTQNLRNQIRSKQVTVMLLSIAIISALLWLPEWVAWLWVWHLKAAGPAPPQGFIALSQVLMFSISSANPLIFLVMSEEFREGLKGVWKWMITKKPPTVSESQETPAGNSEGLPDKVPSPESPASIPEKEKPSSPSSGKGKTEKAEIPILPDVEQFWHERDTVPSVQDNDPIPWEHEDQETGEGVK
MITF primary: blocks human microphthalmia-associated transcription factor; O75030; AlphaScreen MITF homodimerization, bead proximity signal; inhibition, % at 2.6 µM; actives 0.91% (n = 650,000); in the data active = inhibition above about 50%
FBW7 activator: human FBW7 E3 ligase activation, primary screen; Q969H0; AlphaScreen FBW7–phospho-cyclin E peptide binding, activator screen; normalized activity (activation), % at 26.1 µM; actives 0.13% (n = 650,000); AID 1259310; in the data active = normalized activity above about 1.9%;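 also: purified mutant Fbw7 with reduced substrate affinity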
MITF confirm: confirmation of human MITF inhibitors. AlphaScreen MITF homodimerization, biotin/His-MITF beads. shares compounds with MITF primary. inhibition, % at 2.6 µM. actives 16% (n = 4,700);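 active = inhibition above a cutoff derived from the DMSO control wells, cut at about 28% in these data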;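 also: inhibitors lower the bead chemiluminescence by keeping MITF from dimerizing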
AlphaScreen DR: counter-screen: compounds optically interfering with AlphaScreen; AlphaScreen optical interference counterscreen, cell-free; IC50, µM; actives 6% (n = 480); shares compounds with MITF primary; call rule not given here
AlphaScreen intf2: AlphaScreen optical interference, counter-screen; shares compounds with MITF primary; LysRS AlphaScreen counterscreen, signal interference, triplicate; inhibition, % at 2.6 µM; actives 7.6% (n = 4,700);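 active = inhibition above a cutoff derived from the DMSO control wells, cut at about 30% in these data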
Each line names hits and unclear results; the compound was inactive in the other large screens (follow-up assays come after a bar, where shown). Only some compounds are listed: those with a hit (about 3.5% of all), similar ones and a draw of the others.

CCc1ccc(NC(=O)C(=O)NCCN2CCN(C(=O)c3ccccc3Br)CC2)cc1	none
CCCN(CCC)S(=O)(=O)c1ccc(NS(=O)(=O)c2ccc(C)cc2)cc1	none
Cc1cccc(N2CCN(S(=O)(=O)c3ccc4c(c3)C(C)(C)C(=O)N4C)CC2)c1C	none
COc1cc(NC(=O)c2ccccc2F)c(C(=O)O)cc1OC	none
COc1ccc(C2/C(=C(/O)c3ccc(C)cc3)C(=O)C(=O)N2CC(C)O)cc1OC (stereo not drawn)	MITF primary 68 | MITF confirm inactive | AlphaScreen intf2 inactive
c1ccc(CN2CCC(Nc3nc(N4CCC(N5CCOCC5)CC4)nc4c3ncn4-c3ccsc3)CC2)cc1	none
Cc1ccoc1C(=O)NCc1occc1C(=O)O	MITF primary 57.4 | MITF confirm inactive | AlphaScreen intf2 inactive
COC(=O)c1sc2nc(N)c(C#N)c(-c3ccco3)c2c1N	none
O=C(C1CCCN(Cc2cccnc2)C1)N1CCCCC1 (stereo not drawn)	MITF primary 104 | MITF confirm inactive | AlphaScreen intf2 inactive
CCN(CC)C(=O)C1CCCN(Cc2cccc(OC)c2)C1 (stereo not drawn)	MITF primary 56 | MITF confirm inactive | AlphaScreen intf2 inactive
COc1ccc(CCNCC(=O)Nc2ccccc2N2CCOCC2)cc1	MITF primary 60 | MITF confirm inactive | AlphaScreen intf2 inactive
Cc1cc(C)cc(NCc2ccc3c(c2)OCO3)c1	MITF primary 67 | MITF confirm inactive | AlphaScreen intf2 inactive
COc1cc(CN2CCN(Cc3ccncc3)CC2)cc(OC)c1OC	MITF primary 70.5 | MITF confirm inactive | AlphaScreen intf2 inactive
O=C1/C(=C/c2ccccc2)SC(=S)N1N1C(=O)c2ccccc2C1=O	none
O=C(C1CCCN(Cc2ccc(Br)cc2)C1)N1CCCCC1 (stereo not drawn)	MITF primary 60 | MITF confirm inactive | AlphaScreen intf2 inactive
C=CCc1ccccc1OCCOCCN1CCOCC1	MITF primary 72 | MITF confirm inactive | AlphaScreen intf2 inactive
CC(C)CN(CC(C)C)C(=S)NC1CCCCC1	MITF primary 69 | MITF confirm inactive | AlphaScreen intf2 inactive
O=C(C1CCN(Cc2ccc(F)cc2)CC1)N1CCN(c2ccccc2)CC1	MITF primary 52 | MITF confirm inactive | AlphaScreen intf2 inactive
O=S(=O)(c1ccc(Br)cc1)n1c(SCc2cccc(F)c2)nc2ccccc21	MITF primary 110.0 | MITF confirm inactive | AlphaScreen intf2 inactive
O=C(CN1CCN(Cc2nc(-c3ccc(F)cc3)cs2)CC1)NCc1ccco1	MITF primary 70.1 | MITF confirm inactive | AlphaScreen intf2 inactive
CC(C)CNC(=O)C(=O)NNC(=O)CN(C)S(=O)(=O)c1cc(Cl)ccc1Cl	none
O=C(C1CCCN(Cc2ccccc2F)C1)N1CCCCC1 (stereo not drawn)	MITF primary 69 | MITF confirm inactive | AlphaScreen intf2 inactive
COc1ccc(CCNc2nc(-c3ccc(OC)cc3)nc3c2ncn3CCN2CCCC2=O)cc1	none
O=C(O)C1CCN(c2ncc(-c3ccc(Cl)cc3)cn2)CC1	MITF primary 61 | MITF confirm inactive | AlphaScreen intf2 inactive
COc1ccc(CN2CCN(C(=O)c3cccc(F)c3)CC2)cc1Br	MITF primary 59 | MITF confirm inactive | AlphaScreen intf2 inactive
CN1C(=O)/C(=C/c2cc(Br)c(Br)o2)SC1=S	none
COc1cc(OC)cc(C(=O)N2CCN(Cc3ccccc3[N+](=O)[O-])CC2)c1	MITF primary 61 | MITF confirm inactive | AlphaScreen intf2 inactive
COc1cccc(CSc2nc3c(c(-c4cccs4)c2C#N)CCC(C(C)(C)C)C3)c1 (stereo not drawn)	none
Cn1c(SCc2ccccc2)nnc1C1CCCN(Cc2ccccn2)C1 (stereo not drawn)	MITF primary 61.0 | MITF confirm 36.5 | AlphaScreen intf2 92.6
NCc1ccc(C(=O)NC(c2ccc(Cl)cc2)c2nc3ccc(-c4cn[nH]c4)cc3c(=O)[nH]2)cc1 (stereo not drawn)	none
Cc1cc(OCC(O)CNC2CCCC2)ccc1C(C)C (stereo not drawn)	none
COCCC(=O)NC(C)c1nnc2n1CCN(Cc1ccc(OC)c(C)c1OC)CC2 (stereo not drawn)	none
O=C(CCc1ccco1)Nc1ccc(-c2cn3c4c(nnc3n2)CCCC4)cc1	MITF primary 72 | MITF confirm 58 | AlphaScreen DR inactive | AlphaScreen intf2 inactive
N[C@H](Cc1ccc(Cl)cc1)c1nc2ncc(-c3ccncc3)cc2[nH]1	none
COc1cccc(CN2CCC(N3CCCCCC3)CC2)c1OC	none
